# From PubChem
# TEAD-YAP inh: TEAD-YAP interaction inhibition; HEK-TIYL cells, TEAD-Gal4/YAP UAS-luciferase luminescence; 1.4% of 640,000 active; inhibition, % at 9.12 µM; in the data active means inhibition above about 32%;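 further: 0% = median of test compound wells and 100% = reference inhibitor wells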
# FBW7 act: activators of human E3 ligase FBW7; AlphaScreen FBW7–phospho-cyclin E peptide binding, activator screen; normalized activity (activation), % at 26.1 µM; 0.13% of 650,000 active; Q969H0; in the data active means normalized activity above about 1.9%;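 further: purified mutant Fbw7 with reduced substrate affinity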
# Target sequence (Q969H0 whole entry, looked up): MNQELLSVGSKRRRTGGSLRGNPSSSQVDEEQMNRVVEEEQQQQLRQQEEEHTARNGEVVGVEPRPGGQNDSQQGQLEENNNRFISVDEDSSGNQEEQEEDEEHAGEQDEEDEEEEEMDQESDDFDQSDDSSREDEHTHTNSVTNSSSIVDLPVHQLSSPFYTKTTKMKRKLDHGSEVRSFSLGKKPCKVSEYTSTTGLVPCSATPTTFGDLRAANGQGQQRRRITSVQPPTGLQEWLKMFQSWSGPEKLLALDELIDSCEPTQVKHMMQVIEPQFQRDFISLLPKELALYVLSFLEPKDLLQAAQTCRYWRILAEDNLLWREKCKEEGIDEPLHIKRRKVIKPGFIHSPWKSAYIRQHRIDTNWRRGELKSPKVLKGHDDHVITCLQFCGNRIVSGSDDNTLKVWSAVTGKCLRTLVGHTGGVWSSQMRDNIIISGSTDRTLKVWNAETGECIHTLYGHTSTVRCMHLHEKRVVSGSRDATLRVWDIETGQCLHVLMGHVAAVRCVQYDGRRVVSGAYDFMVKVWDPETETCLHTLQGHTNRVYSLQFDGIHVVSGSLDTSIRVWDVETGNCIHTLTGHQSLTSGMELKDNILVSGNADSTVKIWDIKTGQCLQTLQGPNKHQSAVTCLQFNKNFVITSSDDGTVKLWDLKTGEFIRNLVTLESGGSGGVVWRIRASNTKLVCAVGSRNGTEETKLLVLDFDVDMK
# MITF inh: inhibitors of human MITF; inhibition, % at 2.6 µM; AlphaScreen MITF homodimerization, bead proximity signal; O75030; 0.91% of 650,000 active; in the data active means inhibition above about 50%;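 further: 0% = vehicle wells with protein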
# GPR151 ag: human GPR151 activation | Q8TDV0 | 1% of 650,000 active | activation, % at 11.2 µM | PathHunter beta-arrestin GPR151 cells, luminescence; in the data active means activation above about 4.9%;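 further: 0% = median of compound wells and 100% = cells with positive control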
# MITF confirm: confirmation of human MITF inhibitors; shares compounds with MITF inh; AlphaScreen MITF homodimerization, biotin/His-MITF beads; inhibition, % at 2.6 µM; 16% of 4,700 active;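 active means inhibition above a cutoff derived from the DMSO control wells, cut at about 28% in these data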;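 further: 0% = MITF dimer wells with DMSO only; inhibitors lower the bead chemiluminescence by keeping MITF from dimerizing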
# AlphaScreen intf2: AlphaScreen optical interference, counter-screen | AID 1259376 | shares compounds with MITF inh | 7.6% of 4,700 active | inhibition, % at 2.6 µM | LysRS AlphaScreen counterscreen, signal interference, triplicate;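 active means inhibition above a cutoff derived from the DMSO control wells, cut at about 30% in these data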
# Numbers without * were called inactive; . = no result shown. Shown are actives, neighbours in structure and some others; about 3.5% of the full set was active somewhere.
SMILES,TEAD-YAP inh,FBW7 act,MITF inh,GPR151 ag,MITF confirm,AlphaScreen intf2
COC1=CC(=O)O[C@H](/C=C/c2ccc3c(c2)OCO3)C1,78*,1,1,1,.,.
CCOc1c(CNCCc2ccccc2F)cccc1OC,-3,0,7,0,.,.
CCN1CCN(C(=O)COc2cccc(Br)c2)CC1,-8,0,-8,2,.,.
COc1cccc(CN2CCN(Cc3cccc(C)c3)CC2)c1,-5,0,74*,0,3,1
Clc1ccc(CN2CCN(Cc3cccc(Cl)c3)CC2)cc1,-2,0,71*,0,17,17
CCC(CC)N1CCN(Cc2cccc(OC)c2)CC1,-2,0,73*,2,6,12
CCC(C)N1CCN(Cc2ccc(OC)c(OC)c2OC)CC1 (stereo not given),4,0,69*,0,-1,-7
CCN1CCN(c2ccc(NC(=S)NC(C)=O)cc2Cl)CC1,43*,0,-11,-1,.,.
CCOc1cc(CN2CCN(C(C)CC)CC2)ccc1OC (stereo not given),-6,0,74*,1,-3,-9
O=C(Cn1c[n+]([N-][N+](=O)[O-])cn1)Nc1ccc(Cl)cc1,6,0,-1,2,.,.
CCOc1ccc(CN(CCc2ccc3c(c2)OCO3)Cc2ccc([N+](=O)[O-])cc2)cc1,3,0,54*,-3,1,15
OCCN1CCN(Cc2ccc(Br)cc2)CC1,7,0,67*,1,-3,3
O=C(c1ccccc1)c1cc([N+](=O)[O-])ccc1NC(=O)C(F)(F)F,-9,1,16,1,.,.
COc1cccc(N2C(=O)NC(=O)/C(=C/c3cc(OC)c(O)c(OC)c3)C2=O)c1,-3,0,-4,0,.,.
c1coc(CNCCc2ccc3c(c2)OCO3)c1,-3,0,45,1,.,.
O=[N+]([O-])c1ccc(CN2CCN(Cc3ccccc3)CC2)cc1,-3,0,57*,-1,3,11
N#Cc1cc(F)c(N2CCNCC2)cc1Cl,3,0,1,0,.,.
CCCC(C)n1[nH]c(=O)c2c1NC(=O)CSC2c1ccc(OCC)cc1 (stereo not given),-15,0,-13,-1,.,.
O=C(c1ccncc1)N1CCN(C2CC3CCC2C3)CC1 (stereo not given),-4,0,64*,2,1,14
O=C(COc1ccc(Cl)cc1)N1CCN(Cc2ccccc2F)CC1,1,0,60*,4,7,1
CC(C)(C)NC(=O)N1CCC2(CC1)OCc1cc(Br)ccc1O2,2,1,0,0,.,.
O=C1NC(=O)N(Cc2ccco2)C(=O)/C1=C\c1cn(Cc2ccccc2)c2ccccc12,0,0,28,0,.,.
O=C(CCl)Nc1ccc(Cl)cc1C(=O)c1ccccc1,35*,0,10,2,.,.
COc1cccc(CNC(=O)c2cn(Cc3ccccc3)c3cc(-c4cn[nH]c4)ccc23)c1,0,0,-3,2,.,.
COc1ccc(CCNCc2ccc(OC)cc2)cc1,8,0,21,-1,.,.
SMILES,TEAD-YAP inh,FBW7 act,MITF inh,GPR151 ag,MITF confirm,AlphaScreen intf2
CC(C)N1CCN(C2CC3CCC2C3)CC1 (stereo not given),4,0,61*,-1,-12,2
COc1cc(OC)c(OC)cc1CN1CCN(C(C)C)CC1,7,0,68*,-2,4,3
FC(F)(F)c1ccccc1CNCCc1ccc2c(c1)OCO2,8,0,55*,1,-16,-2
Cc1nn(Cc2ccc(F)cc2)c(Cl)c1C=O,2,0,-3,-1,.,.
O=C(NCC1COCCO1)c1ccc(CN2CC=C(c3ccc(F)cc3)CC2)[nH]c1=O (stereo not given),3,0,-13,0,.,.
COc1cccc(N2CCN(Cc3cccc([N+](=O)[O-])c3)CC2)c1,-10,0,51*,1,4,4
CCOc1cccc(CN2CCN(c3ccccc3F)CC2)c1O,-3,0,-2,0,.,.
O=c1c2ccccc2nc(/C=C/c2ccccc2)n1-c1ccc([N+](=O)[O-])cc1,-19,0,-14,-1,.,.
Cc1ccccc1CN1CCN(Cc2ccccc2[N+](=O)[O-])CC1,-7,0,61*,0,2,-3
Cc1ccc(OCC(=O)N2CCN(Cc3ccc(Br)cc3)CC2)cc1,4,0,70*,1,15,19
CCOc1ccc(CN(CCc2ccc3c(c2)OCO3)Cc2ccccc2)cc1,-4,0,15,2,.,.
CCn1c(O)c(C(c2ccccn2)c2c(O)n(CC)c(=S)[nH]c2=O)c(=O)[nH]c1=S,5,0,54*,1,20,56*
COc1ccc(C2C([N+](=O)[O-])=C(N)Oc3c2c(=O)oc2ccccc32)cc1OC (stereo not given),-7,0,19,1,.,.
N#Cc1cc2c(=O)n3ccccc3nc2n(Cc2ccco2)c1=O,7,0,5,1,.,.
Fc1ccc(CN2CCN(Cc3ccccc3F)CC2)cc1,-13,0,78*,2,-7,-3
